# Assay results published in paper PMC4552634, “A New Set of Chemical Starting Points with Plasmodium falciparum Transmission-Blocking Potential for Antimalarial Drug Discovery” (PLoS ONE, 2015).
# Screen size: about 13,000 compounds; about 3,200 (25%) showed an effect of 50% or more. The list shows a part of the results. Peptide text beside a SMILES is read from it. * marks the point of attachment. Boc = CC(C)(C)OC(=O)*
# System: P. falciparum stage V gametocytes
# Set-up: BacTiter-Glo ATP luminescence viability of purified stage V gametocytes in 384-well plates, per cent inhibition versus DMSO
# Conditions: 48 h, 5 µM; inhibitor
row,SMILES,% Inhibition
1,CCCCOc1cc2[nH]cc(C(=O)OCC)c(=O)c2cc1OCCCC [TCMDC-137523],63.76%
2,O=C(O)c1ccc(-c2c[nH]c3ncc(-c4ccc(Cl)cc4)cc23)cc1 [TCMDC-135860],22.96%
3,CC(CN1CCN(C)CC1)C(=O)Nc1cccc(-c2ccc(-c3nc4ccc(C(F)(F)F)cc4[nH]3)cc2)c1 (stereo not drawn) [TCMDC-137152],80.48%
4,Cn1nc(C(F)(F)F)c(-c2ccc(Br)cc2)c1NC(=O)Cc1ccccc1F [TCMDC-123792],91.27%
5,CC1CN(Cc2csc(Nc3ccccc3)n2)CC(C)O1 (stereo not drawn) [TCMDC-125078],46.05%
6,CCc1c(C)nc(-n2nc(C)cc2NC(=O)C2c3ccccc3Oc3ccccc32)[nH]c1=O [TCMDC-124932],-24.15%
7,OCC1CCN(Cc2cccc(-c3cccc(-c4nc5ccc(C(F)(F)F)cc5[nH]4)c3)c2)CC1 [TCMDC-133129],41.06%
8,CN(Cc1ccccc1)C(=O)CCNS(=O)(=O)c1cc(Br)cnc1N [TCMDC-125445],18.91%
9,COc1ccc2nccc(N(C)CC3(O)CCN(CCc4ccc5c(c4)OCCO5)CC3)c2n1 [TCMDC-141473],35.78%
10,N#Cc1cccc(NC(=O)NC2CCN(CCCCCNC(=O)/C=C/c3ccc(Cl)c(Cl)c3)CC2)c1 [TCMDC-135706],-58.78%
11,N=c1n(CCN2CCCCC2)c2ccccc2n1CC(=O)c1cccc([N+](=O)[O-])c1 [TCMDC-123516],-26.88%
12,Oc1cccc(CNCCCN(Cc2ccccc2)c2ccccc2)c1 [TCMDC-137875],12.29%
13,O=C(Nc1ccc(Cl)c(Cl)c1)C1CCC(=O)N1[C@@H](Cc1ccccc1)C(=O)NCCc1ccc(Cl)cc1 (stereo partly drawn) [TCMDC-141411],6.201%
14,CCC(C)(C)C1CCc2nc(N)nc(N)c2C1 (stereo not drawn) [TCMDC-137870],-20.62%
15,CN(C)CCNc1ncnc2c1[nH]c1ccc(Br)cc12 [TCMDC-124584],3.603%
16,O=C(Nc1ccc([N+](=O)[O-])cc1)Nc1cc(OCC(F)(F)F)cc(OCC(F)(F)F)c1 [TCMDC-124533],87.27%
17,CCCOC(=O)c1ccc(OCCCON2C(N)=NC(N)=NC2(C)C)cc1 [TCMDC-131715],8.227%
18,O=C(Nc1cccc(-c2nn3ncccc3c2-c2ccnc(Nc3cccc(C(F)(F)F)c3)n2)c1)c1c(F)cccc1F [TCMDC-135549],-33.07%
19,O=C(Cc1cccnc1)N(Cc1ccc(-c2ccc(CNCc3cccnc3)cn2)cc1)C1CCN(Cc2ccccc2)CC1 [TCMDC-141503],73.31%
20,Cc1cccc2[nH]c(-c3ccc(-c4ccc(CNC(C)C)cc4)cc3)nc12 [TCMDC-132744],-47.89%
21,COc1ccc(C(=O)N2CCC(CN3CCOC(c4ccccc4)(c4ccccc4)C3)CC2)cc1 [TCMDC-136347],57.99%
22,O=C(Nc1cc(F)c(F)c(-c2cccnc2)c1)N1CCc2cc(Cl)c(Cl)cc21 [TCMDC-139065],25.18%
23,O=C(c1ccc(-c2ccc(Cl)cc2)o1)N1CCc2cc3nccc(N4CCN5CCC[C@H]5C4)c3cc21 [TCMDC-140116],93.89%

row,SMILES,% Inhibition
1,COc1cc(Nc2nccc(NCC(O)c3ccc(C(F)(F)F)cc3)n2)cc(OC)c1OC (stereo not drawn) [TCMDC-136589],-6.814%
2,CC(=O)Nc1ncc(C(=O)Nc2cccc(-c3ccc(-c4nc5c(C)cccc5[nH]4)cc3)c2)s1 [TCMDC-136913],10.82%
3,COc1ccc2ncc(F)c(CCN3CC[C@H](NCc4cc(C#N)c5c(c4)OCCO5)[C@H](O)C3)c2c1 [TCMDC-136207],-10.98%
4,CCC(C)OC(=O)C1=C(C)NC2=C(C(=O)CC(c3ccc(OC)c(OC)c3)C2)C1c1ccc(C)o1 (stereo not drawn) [TCMDC-123735],31.33%
5,CCN(CC)CCn1c(=N)n(CC(=O)c2ccc(-c3ccccc3)cc2)c2ccccc21 [TCMDC-124026],67.24%
6,COc1cc(NC(=O)Nc2cc(C)nc3ccccc23)cc(OC)c1 [TCMDC-139821],78.53%
7,Cc1ccc(Nc2nc3cc(Nc4ccnc(Nc5ccc(CS(C)(=O)=O)cc5)n4)ccc3o2)cc1 [TCMDC-141799],11.69%
8,CCc1cc2c3c(N)nc(N)nc3ccc2n1C(CC)CC [TCMDC-137309],2.246%
9,CC(C)(C)C1CCc2nc(N)nc(N)c2C1 (stereo not drawn) [TCMDC-137954],82.06%
10,COc1ccc(CNc2nccc3ccc(-c4ccc5nccn5c4)cc23)cc1 [TCMDC-133417],-35.58%
11,COc1ccccc1CNc1ccnc(N2CC(Oc3ccc(F)cc3)C2)n1 [TCMDC-135118],57.67%
12,Cc1ccc(NC(=O)c2ccc(CN3CCCN(CC4CCCCC4)CC3)cc2)cc1C [TCMDC-136425],-18.57%
13,CN(C(=O)/C=C/c1cc(C(F)(F)F)ccc1F)C1CCN(CCCCCNC(=O)/C=C/c2ccc(Cl)c(Cl)c2)CC1 [TCMDC-139991],-46.39%
14,Cc1[nH]c(C)c(C(F)(F)F)c(=O)c1-c1ccc(Oc2ccc(OC(F)(F)F)cc2)cc1 [TCMDC-135444],33.82%
15,Cc1cc(C(=O)CSc2nc3ccccc3n2-c2ccccc2)c(C)n1C1CCS(=O)(=O)C1 (stereo not drawn) [TCMDC-124855],-17.36%
16,O=C(Nc1ccc([N+](=O)[O-])cc1Cl)c1cc(Br)cc(Cc2ccccc2)c1O [TCMDC-124004],12.42%
17,CC(CN(C)C)C(=O)Nc1ccc(-c2cccc(-c3nc4ccc(C(F)(F)F)cc4[nH]3)c2)cc1 (stereo not drawn) [TCMDC-137109],-30.4%
18,CC(C)CCNc1nc(NCc2ccccc2)c2cc(O)ccc2n1 [TCMDC-138436],91.5%
19,COc1ccc(NC(=O)/C=C/c2ccccc2Cl)cc1OCCN1CCN(c2ccncc2)CC1 [TCMDC-140732],4.813%
20,O=C(NCCCCN1CCC(c2c[nH]c3ccccc23)CC1)c1ccc(-c2ccc(C(F)(F)F)cc2)cc1 [TCMDC-138631],87.17%
21,CN(C)CCN(C)Cc1ccc(-c2ccc(NC(=O)c3ccc(Cl)cc3)cc2)cc1 [TCMDC-132587],-35.6%
22,CCN(CC)CCCC(C)Nc1c2ccccc2nc2c1ccc1ccccc12 (stereo not drawn) [TCMDC-137517],51.71%
23,Fc1ccc(Nc2ccnc3cc(-c4ccc(CNCCN5CCOCC5)o4)ccc23)c(Cl)c1 [TCMDC-138451],28.52%

row,SMILES,% Inhibition
1,CN1CCC(NCc2ccc(-c3ccc(S(=O)(=O)NCc4ccccc4)c(F)c3)cc2)CC1 [TCMDC-132235],73.08%
2,Oc1ccc(CNCC2CCN(CC3CCCCC3)CC2)cc1 [TCMDC-141676],-27.61%
3,COc1cc(NC(=O)N2CCc3ccc(OCCC4CCCN4C)cc32)cc(C(F)(F)F)c1 (stereo not drawn) [TCMDC-140248],-14.34%
4,Fc1cccc(Nc2nc(NCc3ccc(Cl)c(Cl)c3)nc(Nc3cccc(F)c3)n2)c1 [TCMDC-135139],55.91%
5,Cn1ccnc1CNC(=O)c1ccc(-c2cccc(-c3nc4cc(C(F)(F)F)ccc4[nH]3)c2)cc1 [TCMDC-132357],7.087%
6,Cc1cc(NC(=O)c2ccco2)ccc1OC1CCN(Cc2ccc(F)cc2)CC1 [TCMDC-133749],42.56%
7,COc1ccc(-c2c(C(F)(F)F)nn(C)c2NC(=O)Nc2ccc(F)cc2F)cc1 [TCMDC-123775],71.46%
8,O=C(C=Cc1ccc(-c2nc3ccccc3[nH]2)cc1)NC1CCN(Cc2ccccc2)CC1 [TCMDC-140400],-89.03%
9,Fc1ccc2[nH]c(-c3cccc(-c4cccc(CNCc5cnn(-c6ccccc6)n5)c4)c3)nc2c1.O=C(O)C(F)(F)F [TCMDC-132976],-2.641%
10,CCc1ccc(S(=O)(=O)Nc2ccc(CCN3CCC(N4CCCCC4)CC3)cc2)cc1 [TCMDC-134089],86.75%
11,Cc1ccc2nc(-c3ccc(C(=O)NC4CCN(Cc5ccccc5)CC4)s3)[nH]c2c1 [TCMDC-140399],-1.012%
12,Cn1cncc1C(=O)Nc1cccc(-c2csc(-c3nc4ccccc4[nH]3)c2)c1 [TCMDC-132396],-5.264%
13,Cc1ccc2[nH]c(-c3ccc(C(=O)NCc4ccc(Cl)c(Cl)c4)cc3)nc2c1C [TCMDC-140450],11.51%
14,COC(=O)CC[C@H](NC(=O)[C@H](C)NC(=O)OC(C)(C)C)C(=O)OC [TCMDC-131388] (Boc-Ala-Glu(OMe)-OMe),-20.52%
15,CCOC(=O)C1=C(C)NC(Cn2ccnc2)=C(C(=O)OCC)C1c1ccc(C(C)(C)C)cc1 (stereo not drawn) [TCMDC-138170],12.53%
16,O=C(NCC1CN(Cc2ccc(N3CCCC3)o2)CCCO1)c1ccc2c(c1)OCO2 (stereo not drawn) [TCMDC-134852],-25.48%
17,COc1ccccc1N1CCN(Cc2cc(C(C)C)c(C)cc2O)CC1 [TCMDC-124541],-1.392%
18,O=C(Nc1cccc(F)c1)NC1CCN(c2ccnc3cc(Cl)ccc23)C1 (stereo not drawn) [TCMDC-133655],-21.12%
19,COc1ccc(CNC2CCN(C)CC2)cc1-c1ccc(S(=O)(=O)NCCc2ccccn2)s1 [TCMDC-132256],13.25%
20,COc1ccc2nccc([C@@H](O)CN3CCC(NCCOc4cccc(C(F)(F)F)c4Cl)CC3)c2c1 [TCMDC-140661],20.87%
21,Cc1nnc(NC(=O)c2cn(-c3ccccc3)nc2-c2ccccc2C)o1 [TCMDC-125040],22.18%
22,Nc1ncc(-c2ccc(F)cc2)c2ccc(-c3cccc(F)c3)cc12 [TCMDC-134502],-15.75%
23,CCOc1c(OC)ccc2c1CCN(CCN1CCC(CNC(=O)c3ccc(-c4ccc(C#N)cc4)cc3)CC1)C2 [TCMDC-138848],-12.76%
